Our source for the inhibition values is PubChem BioAssay AID1918969 (ICCB-Longwood Screening Facility, Harvard Medical School, 2023).

Screen size: about 190,000 compounds; about 280 (0.15%) were called active. The entries come from a sample that favours actives as a whole. Unmarked numbers belong to inactive results. Cut-off read from the data, not from the text of the source: active = inhibition above about 27% (passing the limit was not always enough); inactive = the rest.

In this test the test system is HCMV UL50-UL53 nuclear egress complex (human cytomegalovirus). Nature of the test: HCMV nuclear egress complex disruptors – biochemical, HTRF (AID 1918969). Conditions: HTRF UL50-UL53 interaction, normalized percent inhibition; stronger effect = higher value; concentration not given here. (In general: Time-resolved FRET reads energy transfer from a long-lived donor to a nearby acceptor.)
The inhibition is the change of the read-out against control, counted positive when it falls. Take `NNC(=O)CCCc1nc2ccccc2s1`: the inhibition is -31.3%.
As to `Cc1ccc(NC(=O)CCCc2nc3cccnc3n2CCC(C)C)cc1`, the inhibition is -10.6%.
The same measure for `CCOC(=O)c1c(C)oc2nc(COc3ncnc4c3cnn4-c3ccccc3)nc(N)c12`: -27.9%; for `CCCC1O[C@@H]2CC3C4CCC5=CC(=O)C=CC5(C)C4[C@@H](O)CC3(C)[C@]2(C(=O)CO)O1` (stereo not given in full): -70.7%; for `CNC(=O)c1ccc(N2CCOc3ccc(Cl)cc32)s1`: 14.6%.
`CCOC(C)=C(C#N)C#N`: the inhibition is 5.1%.
The same measure for `Cc1nnc(NC(=O)Cn2cnc3oc(C)c(C)c3c2=O)s1`: -21.8%; for `O=C(Nc1ccc2sccc2c1)C1CC1`: -0.1%.
The same measure for `CCN(CC)S(=O)(=O)c1ccc(N=Nc2c(O)[nH]c(=S)[nH]c2=O)cc1`: -70.2%.
For `Cc1ccc(NC(=O)c2sc3ncnc(N4CCN(C)CC4)c3c2C)cc1F`, the inhibition is -16.4%.
The same measure for `CC(C)CN(CC(C)C)C(=O)CCN1C(=O)c2ccccc2C1=O`: -21.3%; for `O=C(Cc1csc(NC(=O)NC2CCCC2)n1)NCCc1c[nH]c2ccccc12`: -1.1%.
With `CC1=Nc2c(ccc3cccnc23)C1(C)C`, the inhibition is -24.6%.
The same measure for `Nc1nc(Nc2ccccc2)sc1C(=O)c1ccc(Br)cc1`: -4.3%; for `CCOc1ccc(N2CC(c3nc4ccccc4n3CCOc3ccc(OC)cc3)CC2=O)cc1` (stereo not given): -33.2%; for `Cc1ccc(-n2c(=O)c3c(n4c(SCC(N)=O)nnc24)-c2ccccc2CC32CCCCC2)cc1`: -17.8%.
Then `COc1ccc(NC(=O)CN2C(=O)C(C)(C)c3ccccc32)cc1`, with -13.1%.
The same measure for `CC(C)CSc1nccn2nc(-c3ccc(Cl)cc3)cc12`: 15.5%; for `CCOC(C(=O)c1ccccc1)c1ccccc1` (stereo not given): 1.5%.
Regarding `CCC(Sc1nc2ncccc2o1)C(=O)N(Cc1ccccc1)C(C)C` (stereo not given), the inhibition is -29.3%.
Regarding `N#CCSc1nnc(-c2ccccc2)c2ccccc12`, the inhibition was -26.2%.
The same measure for `NC(=O)c1ccc2c3c(cccc13)CC2`: -30.8%.
The same measure for `COc1ccc(F)cc1-c1cc(N2CCN(S(=O)(=O)c3ccc(F)c(Cl)c3)CC2)ncn1`: -27.5%.
The same measure for `N#CC(C#N)=C1SCN(c2cccc(Cl)c2)CS1`: -5%; for `CCC(C)NS(=O)(=O)c1cc(C(=O)OC)n(C)c1C` (stereo not given): -32.5%.
Turning to `CCOC(=O)c1c(N)sc2c1CCC(Br)C2=O` (stereo not given), the inhibition was -67.7%.
The same measure for `Clc1cccc(-c2cc(-c3nc(-c4ccccc4)no3)[nH]n2)c1`: -20.2%; for `O=C(NC1CCCCCCC1)c1cccs1`: -0.7%.
The same measure for `Cc1ccc(C(CNC(=O)Nc2ccccc2)N2CCN(C)CC2)cc1` (stereo not given): -33.4%.
The same measure for `CC1CN(Cn2[nH]c(=O)ccc2=O)CC(C)O1` (stereo not given): -7.4%.
In the case of `CC(C)(C)c1ccc(CN2C(=O)N(Cc3ccccc3)S(=O)(=O)c3ccccc32)cc1`, the inhibition was -19.5%.
`CC(C)N(C(=O)CNc1cc(Cl)ccc1Cl)c1ccccc1`: the inhibition was -6.5%.
The same measure for `Cc1nn(C)cc1CN(C)C(=O)c1cnn2c(C(F)(F)F)cc(-c3ccc(Br)cc3)nc12`: -24.9%; for `CCn1c(=O)c(=O)n(CC)c2cc(N3CCCCC3)c(NC(=O)c3cccc(F)c3)cc21`: -3.5%.
The same measure for `CCOc1cccc(C(=O)Nc2ccccc2C(=O)OC)c1`: 9.1%; for `CCCC(O)c1nc2ccccc2n1CCOc1ccccc1Cl` (stereo not given): -14.3%; for `CN(C)S(=O)(=O)c1ccc2nc(NC(=O)CN3C(=O)c4ccccc4C3=O)sc2c1`: -36.1%.
The same measure for `COc1ccccc1CNC(=O)C1CCN(c2ncnc3c2sc2nc(C)cc(-c4ccccc4)c23)CC1`: -7.4%; for `CCCc1oc2cc(O)ccc2c(=O)c1Oc1ccc(F)cc1`: 3.5%.
On to `O=C(Cc1nc2ccccc2n1C(F)F)c1ccccc1`, for which the inhibition was -21.1%.
The same measure for `CCOC(=O)C1(C2(O)C(=O)c3ccccc3C2=O)CCCC1=O` (stereo not given): 7.6%.
The same measure for `CCc1nc2cccnc2n1-c1ccc(CC(=O)N2CCOCC2)cc1`: -27.2%; for `Nc1nc(N)nc(SCC(=O)N2CCCC2)n1`: -9.6%; for `COc1ccc(-c2cc(C3CC3)nc3sc(C(N)=O)c(N)c23)cc1`: -38.3%.
On to `COc1ccc(OCC(=O)N2N=C(c3ccc(Cl)cc3)CC2c2ccco2)cc1` (stereo not given), for which the inhibition was -31.7%.
Then `CCOc1ccc(NC(=O)CCCN2C(=O)/C(=C/c3ccc(Cl)cc3)SC2=S)cc1`, with -12.3%.
For `CCOc1ccc(/C=C2\SC(=O)N(CCNC(=O)c3c(CC)noc3C)C2=O)cc1OC`, the inhibition is -3.2%.
Regarding `O=C(Nc1c[nH]c(=O)[nH]c1=O)c1ccco1`, the inhibition was -1.3%.
The same measure for `CC(=O)Nc1ccc(N2C(=O)c3cc(C)nn3CC2(C)C(=O)NCc2ccc(Cl)cc2)cc1` (stereo not given): -1.4%; for `COc1cc(OC)cc(C(=O)N2N=C(c3c(-c4ccccc4)c4cc(Br)ccc4[nH]c3=O)CC2c2ccco2)c1` (stereo not given): 0.4%.
Then `CCCn1c2ccccc2n2cc(-c3ccc(F)cc3)nc12`, with -23.6%; and `Cn1nccc1-c1nc(-c2cccc(NC(=O)Nc3ccccc3)c2)no1`, with -30%; and `N#CCCn1cc(C=NCc2ccccc2)c(-c2cc3ccccc3o2)n1`, with -30.5%.
Then `Cc1cccc(NC(c2ccccn2)c2ccc3cccnc3c2O)n1` (stereo not given), with -53.1%.
Consider `COc1ccc(OCCCn2c(C3CC(=O)N(c4ccc(F)cc4)C3)nc3ccccc32)cc1` (stereo not given), for which the inhibition was -4.1%.
The same measure for `Cc1ccc(C(=O)NCC(=O)NC2CC2)cc1`: -17.5%; for `CCOc1cc(C=C2C(=O)NC(=O)NC2=O)ccc1OCCOCCOc1ccc(C)cc1`: 45.8% (active).
For `Cc1ccc2nsnc2c1S(=O)(=O)NCCc1c(C)[nH]c2ccccc12`, the inhibition is -75.9%.
Regarding `COc1ccc(NC(=O)CCCSc2nc3sc(C)c(C)c3c(=O)[nH]2)cc1`, the inhibition is -2.2%.
The same measure for `CCn1c(=O)c(=O)n(CC)c2cc(N3CCCCC3)c(NC(=O)c3ccccc3)cc21`: -23.2%.
The same measure for `Cc1c(OCC(N)=O)ccc2c3c(c(=O)oc12)CCCC3`: 7.5%; for `O=C(CC(c1ccccc1)c1ccccc1)NCc1ccco1`: 13.4%.
Then `CC(C(=O)OCc1ccc(F)cc1)N1C(=O)c2ccccc2C1=O` (stereo not given), with -2.6%.
For the compound `O=C(Oc1ccccc1)c1cccc(C(=O)Oc2ccccc2)c1F`, the inhibition was -13.9%.
Then `CC(NC(=O)NCc1ccccc1)c1nc(-c2ccncc2)n[nH]1` (stereo not given), with 8.4%.
The same measure for `O=C(CCS(=O)(=O)c1ccc2c(c1)NC(=O)CS2)NCc1ccccc1Cl`: -15.7%; for `O=C(NN1C(=O)/C(=C/c2ccc(-c3ccc([N+](=O)[O-])cc3)o2)SC1=S)c1ccccc1[N+](=O)[O-]`: -1.8%.
The same measure for `O=C1CC(c2ccc(S(=O)(=O)N3CCCc4ccccc43)cc2)CN1` (stereo not given): -28.3%.
`CCOc1ccc(CN(C)C(=O)C2=NNC(=O)CC2)cc1`: the inhibition was -31.5%.
`O=C(NC1CCCC1)c1ccc(Br)s1`: the inhibition was -3.7%.
Take `O=C1CN(S(=O)(=O)c2ccc(-c3ccc(=O)[nH]n3)s2)c2ccccc2N1`: the inhibition was -43.4%.
The same measure for `COc1ccc(CC(=O)OCC(=O)Nc2cc(C)ccc2C)cc1`: 20.6%; for `CCOC(=O)C1=C(C)N(c2ccc(OC)cc2)C(=O)/C1=C\c1ccco1`: -53.1%.
The same measure for `CCn1c(COC(=O)C2CSC3(C)CCC(=O)N23)nc2cc(S(=O)(=O)N(C)C)ccc21` (stereo not given): -24.2%.
On to `N#Cc1cccc(NC(=O)CSc2ncccn2)c1`, for which the inhibition is 14.4%.
The same measure for `Cc1ccc(C2/C(=C(\O)c3ccccc3)C(=O)C(=O)N2CCN2CCOCC2)cc1` (stereo not given): 0.4%; for `CCCCCC#CCC#CCCCCCCCC(=O)O`: -8.8%; for `O=C(O)CCCOc1ccc(Cl)cc1`: -22.4%.
For `CCOCCCNC(=O)N1Cc2c(sc3c2CCCC3)-n2cccc2C1c1ccc(N(C)C)cc1` (stereo not given), the inhibition is -33.4%.
Then `O=C(CCc1nc2ccccc2s1)OCC(=O)c1ccco1`, with -34.2%.
Then `O=C(CC1=NS(=O)(=O)c2ccccc2N1)N1CCN(C(c2ccccc2)c2ccccc2)CC1`, with -9.6%; and `CCN(CC)S(=O)(=O)c1ccc2c(c1)nc(CCC(=O)OCC#N)n2C`, with -6%; and `C=C(C)C1Cc2c(C)nn(S(=O)(=O)c3ccc(C)cc3)c2C1` (stereo not given), with -7.3%.
Take `Nc1c(C(=O)N2CCc3ccccc3C2)sc(=S)n1-c1ccccc1`: the inhibition is 3.7%.
Take `NC(=O)c1ccc(-c2ccccc2)cc1C(N)=O`: the inhibition was -28.2%.
Then `CCOC(=O)c1c(C)n(-c2ccc(Cl)cc2)c2ccc(Oc3nccc(Nc4ccccc4)c3C#N)cc12`, with -12.5%; and `C/C(=N\O)C(C)(C)Nc1ccccc1`, with 24.2%; and `CC1=C(C(=O)OCCOc2ccccc2)C(c2cccnc2)C2=C(CC(c3ccc(Cl)cc3)CC2=O)N1` (stereo not given), with -27.9%.
Then `CC1CCN(C(=O)c2cn(C)cc3c(=O)n(-c4ccccc4)nc2-3)CC1`, with -66.2%; and `CCOC(=O)c1c(NC(=O)CSc2nccn2C)sc2c1CCC(C)C2` (stereo not given), with -12.2%.
